Outcome and AC50 data for 39 compounds are collected here from PubChem BioAssay (EPA / NIEHS).

Where “and” joins values, the source holds several entries; their conditions need not be identical. Equal entries are not always repeated. Where a structure was tested more than once in an assay, its records may differ in their call. Calls of active or inactive are those of the source. Rule for the calls: active = hit-call score of the fitted dose curve at least 0.9, where 1 is the maximum; inactive = score below 0.9.

Hypoxia-inducible factor 1-alpha (Homo sapiens), sequence (Q16665 whole entry, looked up): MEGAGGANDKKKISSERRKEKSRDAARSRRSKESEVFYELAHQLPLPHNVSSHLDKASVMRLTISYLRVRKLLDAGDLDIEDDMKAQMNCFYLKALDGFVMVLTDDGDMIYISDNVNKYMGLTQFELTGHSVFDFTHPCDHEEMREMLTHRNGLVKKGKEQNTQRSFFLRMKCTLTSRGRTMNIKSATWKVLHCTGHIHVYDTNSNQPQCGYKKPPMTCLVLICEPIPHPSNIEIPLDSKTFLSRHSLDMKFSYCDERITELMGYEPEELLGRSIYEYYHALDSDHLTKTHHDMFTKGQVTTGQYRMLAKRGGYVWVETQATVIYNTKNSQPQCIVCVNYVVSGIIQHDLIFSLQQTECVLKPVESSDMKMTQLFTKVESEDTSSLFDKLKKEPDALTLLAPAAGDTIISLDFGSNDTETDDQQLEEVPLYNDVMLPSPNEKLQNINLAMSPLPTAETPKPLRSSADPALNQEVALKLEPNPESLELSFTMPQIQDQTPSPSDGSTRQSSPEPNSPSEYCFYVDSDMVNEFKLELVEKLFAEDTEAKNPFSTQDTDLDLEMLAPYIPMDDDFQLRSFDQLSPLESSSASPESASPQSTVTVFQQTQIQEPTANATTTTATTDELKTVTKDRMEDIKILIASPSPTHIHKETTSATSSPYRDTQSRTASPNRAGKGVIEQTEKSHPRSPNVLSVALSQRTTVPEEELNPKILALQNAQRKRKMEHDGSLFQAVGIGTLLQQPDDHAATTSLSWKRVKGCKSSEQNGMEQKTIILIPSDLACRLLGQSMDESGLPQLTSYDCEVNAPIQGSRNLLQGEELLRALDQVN

This experiment concerns the target Hypoxia-inducible factor 1-alpha (Homo sapiens) (UniProt Q16665). Description: ATG_HIF1a_CIS: Attagene CIS-FACTORIAL HepG2 Assay for human Hypoxia Inducible Factor 1 (HIF1A) (AID 2282951). The settings on record: HepG2 Attagene cis-factorial HIF1a reporter transcription; actives raise or lower the signal. The procedure:
ATG_CIS is a cell-based, multiplexed-readout assay that uses HepG2, a human liver cell line, with measurements taken at 24 hours after chemical dosing in a 24-well plate.ATG_HIF1a_CIS is one of 52 assay component(s) measured or calculated from the ATG_CIS assay. It is designed to make measurements of mRNA induction, a form of inducible reporter, as detected with fluorescence intensity signals by Reverse transcription polymerase chain reaction (RT-PCR) and Capillary electrophoresis technology.Data from the assay component ATG_HIF1a_CIS was analyzed into 1 assay endpoint. This assay endpoint, ATG_HIF1a_CIS, was analyzed with bidirectional fitting relative to DMSO as the negative control and baseline of activity. Using a type of inducible reporter, measures of mRNA for gain or loss-of-signal activity can be used to understand the reporter gene at the transcription factor-level as they relate to the gene HIF1A. Furthermore, this assay endpoint can be referred to as a primary readout, because this assay has produced multiple assay endpoints where this one serves a reporter gene function. To generalize the intended target to other relatable targets, this assay endpoint is annotated to the dna binding intended target family, where the subfamily is basic helix-loop-helix protein.
Human liver HepG2 cells are transiently transfected with multiple reporter transcription units (MRTUs) in 6-well plates using FuGene 6 reagent (Roche; 3 ml FuGene/1 mg DNA). The MRTU constructs are regulated by a cis-regulating element (promoter). […] A major difference between the CIS and TRANS system is that in CIS activities of endogenous TFs are measured, whereas the TRANS assay evaluates changes in activities of exogenous, chimeric NR-Gal4 proteins. […] At the end of 24 hour incubation, total RNA was isolated using TriZol reagent (Invitrogen). The isolated RNA is then reverse-transcribed using oligo(dT) primer and Mo-MLV reverse transcriptase (Invitrogen) with DNAse I (Ambion) treatment for 30 min. The one-tenth of the produced cDNA was amplified by PCR using Taq DNA polymerase (Invitrogen) and two reporter sequence-specific primers. The PCR products were fluorescently labeled by primer extension with 6-arboxyfluorescein (6-FAM) 5'-labeled reporter sequence-specific primer (2 min at 95 C, 20 s at 68 C and 10 min at 72 C) and these products were digested with 5U of HpaI (New England Biolabs) for 2h at 37 C. The fragments were purified using Qiaquick PCR columns (Qiagen), analyzed on an ABI 3130xL genetic analyzer (Applied Biosystems) with peak positions identified by using a set of X-rhodamine (ROX)-labeled MapMarker1000 molecular weight standards (BioVentures). The raw capillary electrophoresis data was processed using Attagraph software (Attagene).
Take `CN(CCO)S(=O)(=O)C(F)(F)C(F)(F)C(F)(F)C(F)(F)C(F)(F)C(F)(F)C(F)(F)C(F)(F)F`: the call was inactive.

For `CCCCN(C)C`, the outcome was inactive.

For the compound `Nc1ccc(O)c(C(=O)O)c1`, the outcome was inactive.

`CCN(CCC#N)c1ccccc1`: the call was inactive.

Turning to `C=CC(F)(F)C(F)(F)C(F)(F)C(F)(F)F`, the call was inactive.

For `O=C1OC(=O)c2cc(-c3ccc4c(c3)C(=O)OC4=O)ccc21`, the call was inactive.

As for `CC1COCc2cc3c(cc21)C(C)(C)C(C)C3(C)C` (stereo not given), the call was inactive.

Take `COC(=O)C(F)(F)C(F)(F)C(F)(F)F`: the outcome was inactive.

Consider `CCOC(=O)c1nc(C(Cl)(Cl)Cl)n(-c2ccc(Cl)cc2Cl)n1`, for which the outcome was inactive.

Regarding `OCC(CO)(CBr)CBr`, the result was inactive.

For the compound `FC(F)(F)C1(F)C(F)(F)C(F)(F)C(F)(F)C1(F)F`, the call was inactive.

As for `C=Cc1ccc(O)c(OC)c1`, the result was inactive.

On to `c1ccc2c(c1)CCC2`, for which the AC50 is 36.5 µM (active).

Consider `Cc1cc(C(C)(C)C)c(O)c(C(C)(C)C)c1`, for which the compound was classed as inactive.

Regarding `FC(F)(F)N1C(F)(F)C(F)(F)OC(F)(F)C1(F)F`, the result was inactive.

For the compound `CCOCCOCC`, the outcome was inactive.

In the case of `COC(O)c1ccccc1` (stereo not given), the compound was called inactive.

As to `C=CC(=O)OCC(CO)(COCC(COC(=O)C=C)(COC(=O)C=C)COC(=O)C=C)COC(=O)C=C`, the AC50 is 2.92 µM (active).

As for `CCOC=C(C(=O)OCC)C(=O)OCC`, the compound was classed as inactive.

`CS(=O)(=O)c1ccc([C@@H](CC2CCCC2)C(=O)Nc2cnccn2)cc1Cl`: the AC50 was 64.4 µM (active).

Consider `c1cc2cccc3c4cccc5cccc(c(c1)c23)c54`, for which the compound was classed as inactive.

In the case of `O=C(c1ccccc1)c1ccccc1`, the compound was called inactive.

Regarding `Clc1ccc(Nc2nnc(Cc3ccncc3)c3ccccc23)cc1`, the AC50 was 15.8 µM (active).

`COC(=O)CC(C(C)=O)C(=O)OC` (stereo not given): the compound was classed as inactive.

`CCCCCCCCCCCC[N+](C)(C)CCCCCCCCCCCC`: the outcome was inactive.

Consider `CCCCCC(C)OC(=O)COc1ccc(Cl)c2cccnc12` (stereo not given), for which the compound was called inactive.

As for `COc1ccccc1NC(=O)c1cc2ccccc2cc1O`, the AC50 was 22.7 µM (active).

As for `Cc1ccc(S(=O)(=O)O)cc1`, the result was inactive.

`CCCCCCCCC(C)=O`: the compound was classed as inactive.

For `Cc1cccc2c1ccc1ccccc12`, the compound was classed as inactive.

`CCCCCCCCC1CCC(=O)O1` (stereo not given): the compound was classed as inactive.

`NC(=NCCCCCCN=C(N)/N=C(\N)Nc1ccc(Cl)cc1)/N=C(\N)Nc1ccc(Cl)cc1`: the call was inactive.

On to `O=C1OC2(c3ccccc31)c1cc(I)c(O)c(I)c1Oc1c2cc(I)c(O)c1I`, for which the compound was called inactive; the AC50 was 21.2 µM (active) and 34.4 µM (active).

On to `FC(F)(F)C1(F)C(F)(F)C(F)(F)C(F)(F)C(F)(C(F)(F)F)C1(F)F` (stereo not given), for which the compound was classed as inactive.

As for `CCOC(OCC)C(=O)c1ccccc1`, the compound was called inactive.

On to `c1cc[nH]c1`, for which the call was inactive.

On to `O=P(O)(O)CCC(F)(F)C(F)(F)C(F)(F)C(F)(F)C(F)(F)C(F)(F)F`, for which the compound was classed as inactive.

For `O=S(=O)(O)C(F)(F)C(F)(F)C(F)(F)C(F)(F)C(F)(F)C(F)(F)C(F)(F)C(F)(F)C(F)(F)C(F)(F)F`, the compound was called inactive.

On to `CCOC=O`, for which the result was inactive.
